According to PubChem BioAssay AID588675 (Johns Hopkins Ion Channel Center, 2011):
Screen size: about 310,000 compounds; about 1,900 (0.61%) were called active.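 How the source made its calls: active means plate-corrected calcium response at least 3 library SD above typical, normal starting fluorescence, not activating the receptor alone; inactive means the rest.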 Many of the other results were omitted from the sample, so actives are more common in it than they were.

What follows are compounds tested against Mas-related G-protein coupled receptor member X1 (Homo sapiens) (UniProt Q96LB2) (assay: allosteric enhancers of human MrgX1 signaling – HEK293 cells, Fluo-4 calcium flux, primary screen (AID 588675;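 further: compound read alongside a low EC10 to EC30 dose of BAM8-22 agonist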;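 on B-score: peak minus trough fluorescence over baseline measured at the second addition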)). Conditions: MrgX1-HEK293, Fluo-4 calcium flux, FDSS, at 10 µM; stronger effect = higher value.
Sequence of Mas-related G-protein coupled receptor member X1 (Homo sapiens) (Q96LB2 whole entry, looked up): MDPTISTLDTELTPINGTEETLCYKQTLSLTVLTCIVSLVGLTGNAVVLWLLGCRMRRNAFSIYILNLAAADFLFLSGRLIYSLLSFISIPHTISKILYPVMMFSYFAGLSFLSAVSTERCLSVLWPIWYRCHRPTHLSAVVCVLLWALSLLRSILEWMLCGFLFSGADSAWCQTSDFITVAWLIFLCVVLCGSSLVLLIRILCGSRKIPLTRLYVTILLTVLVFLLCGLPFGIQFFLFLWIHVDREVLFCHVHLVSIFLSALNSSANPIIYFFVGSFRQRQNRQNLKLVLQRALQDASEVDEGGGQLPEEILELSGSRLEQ

SMILES | B-score
O=C(CNC(=O)c1ccc(F)cc1)c1ccccc1 | inactive
CCC(=O)Nc1nc(C)c(C(=O)Nc2cccc(Cl)c2)s1 | inactive
C=CCn1cc(Cl)cc(C(=O)Nc2ccccc2)c1=O | inactive
CCC1(CC)Cc2ccccc2-c2nc3ccccc3c(=O)n21 | inactive
CCC1=C(OC(=O)N(CC)CC)N2C(=O)OC(=NCC3CC3)[C@]2(C)[C@H]2C1=CC[C@H]1C(=O)N(CC(=O)OC)C(=O)[C@H]12 | inactive
O=C(NCC(=O)N1CCCC(C(F)(F)F)C1)c1ccccc1F (configuration not stated) | inactive
CC(=O)N1c2ccc(S(=O)(=O)N(C)CC(=O)N(C)Cc3ccccc3)cc2CC1C (configuration not stated) | inactive
COc1ccc(C(=O)OCC(=O)NCC2CCCCC2)cc1S(=O)(=O)N1CCCc2ccccc21 | inactive
O=C(N/N=C/c1cc2c(cc1Br)OCO2)C1COc2ccccc2O1 (configuration not stated) | inactive
COCc1[nH][nH]c(=O)c1C=Nc1ccc(F)cc1F | inactive
Cc1ccc(CN(Cc2cccnc2)C(=S)Nc2cccc(Cl)c2C)cc1 | inactive
O=C(c1cc2c(s1)CCC2)N1CCN(c2ccccc2)CC1 | inactive
OCC[C@H]1C[C@H](O)[C@@H](O)[C@]2(CCc3ccccc3O2)O1 | inactive
Cc1c(C(=O)NCC2CCCO2)sc2nc(-c3ccccc3)cn12 (configuration not stated) | inactive
Cc1ccc(N(C(=O)C(F)(F)F)C(C(=O)NC2CCCCC2)c2ccncc2)cc1C (configuration not stated) | inactive
O=C(NC1C2CC3CC(C2)CC1C3)c1ccc(N2CCNCC2)c([N+](=O)[O-])c1 (configuration not stated) | inactive
CN1C(=O)CC(c2ccccc2)C1=O (configuration not stated) | inactive
CC[C@@H](C)[C@@H](C(=O)N1CCN(C(=O)OC(C)(C)C)CC1)n1cc(CCC(=O)O)nn1 | inactive
Cc1ccc([C@@H]2CC=C(C(=O)O)[C@H](c3cccc(Cl)c3)N2S(=O)(=O)c2ccc(C)cc2)cc1 | inactive
O=C(Nc1nc2c(F)cc(F)cc2s1)C1COc2ccccc2O1 (configuration not stated) | 9.52 (active)
COc1ccc(OC)c2sc(NC(=O)C3COc4ccccc4O3)nc12 (configuration not stated) | inactive
NC(=O)c1c(Nc2nc3c(F)cccc3s2)sc2c1CCCC2 | 8.33 (active)
Cc1ccc2nc(Nc3ccccc3O)nc(-c3ccccc3)c2c1 | inactive

SMILES | B-score
O=C(c1ccccc1)C(Cn1cncn1)C(Sc1ccccc1)c1ccccc1 (configuration not stated) | inactive
COc1ccc(NC(=O)CN(C)C(=O)c2cc(-c3ccc(C)o3)nc3ccccc23)cc1 | inactive
Cc1ccc(/C=C/C(=O)O)cc1S(=O)(=O)N1CCC(Cc2ccccc2)CC1 | inactive
CCCc1ccc(OCC(=O)NNC(=S)NC(=O)c2ccco2)cc1 | 11.9 (active)
Cc1ccc(N/C(N)=N/c2nc(C(F)(F)F)cc(C(F)(F)F)n2)cc1 | 38.3 (active)
CCC(C)Sc1nc(C)nc2c1c(=O)n(C)c(=O)n2C (configuration not stated) | 17.1 (active)
Cc1ccc2c(c1)c1ncn(CCC3=CCCCC3)c(=O)c1n2C | inactive
Cc1cccc(N(C)C(=O)c2cc(S(=O)(=O)N3CCCCC3)c[nH]2)c1 | inactive
O=C(NCCCc1ccccc1)C1CCC(CNc2c(N3CCCCC3)c(=O)c2=O)CC1 (configuration not stated) | inactive
O=C(c1noc2c1CCCC2)N1CCc2ccccc2C1 | inactive
Cc1nonc1C1CCCN1Cc1nc(-c2ccc(F)cc2F)oc1C (configuration not stated) | 7.14 (active)
CC(=O)Nc1ccc(S(=O)(=O)N(C)c2nc3ccccc3nc2Cl)cc1 | inactive
CC[C@H](C)[C@@H](C(=O)N1CCNCC1)n1cc([C@@H](N)Cc2ccc(O)cc2)nn1 | inactive
COc1ccccc1CNC(=O)C1CCN(S(=O)(=O)c2ccc3c(c2)OCCO3)CC1 | inactive
Cc1cc(C)cc(Oc2nc3c(C)cccn3c(=O)c2/C=C(\C#N)C(=O)NC2CCS(=O)(=O)C2)c1 (configuration not stated) | inactive
O=C(Cc1ccc(S(=O)(=O)N2CCCC2)s1)NC1CCCCCC1 | inactive
O=C(N/N=C/C=C/c1ccccc1)C1CC1(c1ccccc1)c1ccccc1 (configuration not stated) | 14.2 (active)
CC(=O)Nc1ccc(S(=O)(=O)N2CCN(C(=O)c3ccccc3F)CC2)cc1 | inactive
Fc1ccc(COc2ccc(-c3nnco3)cc2)cc1 | inactive
COc1ccc(S(=O)(=O)N2CCC(C(=O)N3CCc4ccccc4C3)CC2)cc1OC | inactive
COc1ccc(C2CC(=O)n3c(nc4ccccc43)S2)cc1OC (configuration not stated) | inactive
Cc1nccn1CCC1CCCCN1C(=O)CCc1nnc(-c2ccsc2)o1 (configuration not stated) | inactive
C/C(=N\NC(=O)c1ccoc1C)c1ccccc1O | inactive

SMILES | B-score
O=[N+]([O-])c1ccc2oc(-c3cccc(O)c3)nc2c1 | inactive
CN(Cc1ccccc1)C(=O)C1CCCN(c2ncnc3c2nc2n3CCCCC2)C1 (configuration not stated) | inactive
CN1C(C)(C)CC(NC(=O)CCC(=O)NC2CC(C)(C)N(C)C(C)(C)C2)CC1(C)C | inactive
COCCn1c(CN2CCC(Cc3ccccc3)CC2)nc2c1c(=O)n(C)c(=O)n2C | inactive
O=C(c1ccc(OC2CCN(Cc3ccccn3)CC2)cc1)N1CCCCCC1 | inactive
Cc1ccc2c(c1)c1ncnc(N3CCc4ccccc4C3)c1n2C | 8.06 (active)
O=C(OCc1ccc([N+](=O)[O-])cc1)C1CC(=O)N(Cc2ccccc2Cl)C1 (configuration not stated) | inactive
Cc1cc(/C=C2/C(=N)N3C(=NC2=O)SN=C3S(C)(=O)=O)c(C)n1-c1ccccc1 | 11.8 (active)
CCOc1cccc(NC(=O)CC#N)c1 | inactive
C#CCOCCOCCOCCNc1nc(N2CCN(C(=O)[C@H](CCCCN)n3cc(CCC(=O)O)nn3)CC2)nc(N2CCN(C(=O)[C@H](CCCCN)n3cc(CC(C)O)nn3)CC2)n1 (some centres not stated) | inactive
COc1ccccc1C(CNC(=O)c1cccc(NS(=O)(=O)c2ccc(Br)cc2)c1)N(C)C (configuration not stated) | inactive
CCOc1ccc(NC(=O)N2CC=C(n3c(=O)[nH]c4ccccc43)CC2)cc1 | 7.16 (active)
COC(=O)c1c(NC(=O)C2CC(C)=C(C)CC2C(=O)O)sc2c1CCCCC2 (configuration not stated) | inactive
CCn1cc(C(=O)NC2CCCCCC2)c(=O)c2cc(S(=O)(=O)N3CCCCC3)ccc21 | inactive
CC(C)N1C(=S)SC(C)(C)C1n1oc(=O)n(-c2ccc(Cl)c(Cl)c2)c1=O (configuration not stated) | inactive
COc1ccc(CCNC(=O)C(=O)NCc2ccccc2C)cc1OC | inactive
O=C(/C=C/c1ccc(F)cc1)NC(=S)NNC(=O)c1cccnc1 | inactive
COc1ccc(C(=O)N2CC3(C)CC2CC(C)(C)C3)cc1OC (configuration not stated) | inactive
Cc1cccc(NC(=O)C(C)SCc2ccccc2)c1 (configuration not stated) | inactive
COc1cc(C)c(C)cc1S(=O)(=O)N1CCCc2ccccc21 | 7.48 (active)
COC(=O)Cn1c(=NC(=O)c2cc(OC)c(OC)c(OC)c2)sc2cc(OC)ccc21 | inactive
